# Test results reported in PubChem BioAssay (NCI).
# About 79,000 compounds went through this panel and 15% of them were active in at least one assay; those are over-represented in the sample as a whole. Unmarked numbers belong to inactive results. Calls of active or inactive are those of the source. Cut-off read from the data, not from the text of the source: active = growth inhibition above about 70%; inactive = the rest.
# How the values were obtained:
# [1] = NCI Yeast Anticancer Drug Screen. Data for the rad50 strain (AID 155);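 note: 0% = growth of vehicle-only cultures of the same strain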; conditions: S. cerevisiae rad50 strain growth inhibition; at 50.0 µM; active compounds read high
# Method in brief: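 Genetically altered yeast (DNA repair pathway); compound treatment; growth inhibition vs vehicle ctrl.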
# [2] = NCI Yeast Anticancer Drug Screen. Data for the mec2-1 strain (AID 157); conditions: S. cerevisiae mec2-1 strain, at 50.0 µM, active compounds read high
# Method in brief: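 Mutant yeast (mec2-1) grown with compound; growth inhibition relative to vehicle control reported.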
# [3] = NCI Yeast Anticancer Drug Screen. Data for the sgs1 mgt1 strain (AID 161);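 note: 0% = growth of cultures given vehicle only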; conditions: S. cerevisiae sgs1 mgt1 strain, at 50.0 µM, active compounds read high
# Method in brief: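 Yeast cells carrying a defined DNA-repair defect were exposed to test compounds. Growth inhibition was measured relative to vehicle-treated controls.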
# [4] = NCI Yeast Anticancer Drug Screen. Data for the cln2 rad14 strain (AID 165);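 note: 0% = growth equal to vehicle treated cultures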; conditions: S. cerevisiae cln2 rad14 strain, at 50.0 µM, active compounds read high
# Method in brief: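 Readout is yeast growth inhibition versus vehicle-treated controls, using a strain with cln2 and rad14 alterations exposed to compound.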
# [5] = NCI Yeast Anticancer Drug Screen. Data for the bub3 strain (AID 167); conditions: S. cerevisiae bub3 mutant strain, at 50.0 µM, active compounds read high
# Method in brief: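 Yeast carrying a defined mutation is treated with each compound, and growth is compared with that of vehicle-exposed cells to give inhibition.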
# [6] = NCI Yeast Anticancer Drug Screen. Data for the mlh1 rad18 strain (AID 175); conditions: S. cerevisiae mlh1 rad18 strain growth inhibition; at 50.0 µM; active compounds read high
# Method in brief: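 Genetically defined yeast (DNA repair-deficient) exposed to compounds; growth inhibition determined relative to vehicle.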
SMILES,growth inhibition [1] [%],growth inhibition [2] [%],growth inhibition [3] [%],growth inhibition [4] [%],growth inhibition [5] [%],growth inhibition [6]
NC(=O)NC(=O)OCC(F)(F)C(F)(F)C(F)(F)C(F)(F)C(F)(F)C(F)(F)C(F)(F)F,45.8,9.9,31.4,15.6,-0.45,6.85%
CC(C)(C)C1CCC2c3c([nH]c4ccccc34)C3C(=O)N(c4cc(Cl)ccc4Cl)C(=O)C3C2C1 (stereo unspecified),18,0.75,-4.05,5.4,6.3,0.9%
CC(=O)c1cnn(C(N)=O)c1C,-42.6,-18.5,-23.7,-46.5,13.5,-5.75%
CCCC(=O)Oc1c(Cl)cc(Cl)cc1-c1ccccc1,12.8,12.9,37.9,8.1,28.6,1.45%
CCc1c([N+](=O)[O-])c2cc([N+](=O)[O-])ccc2n1C,3.35,8.85,-7.65,-1.65,2.8,8.75%
c1ccc2oc(N3CCN(c4nc5ccccc5o4)CC3)nc2c1,4.45,-0.2,-9.1,5.85,12,-12.2%
CCOC1=CC(=O)C(=O)c2ccccc21,-1.05,-10.2,-5.8,-17.7,-0.55,10.3%
COC1OC2COC(c3ccccc3)OC2C2C1N2C(=S)SC (stereo unspecified),-4.05,1.7,-2.7,-17.6,-0.75,-0.55%
CCN(CC)CCCC#N,-5.25,4.7,-8.8,-13,-2.6,-2.85%
COc1ccc([N+](=O)[O-])c(C(OC(C)=O)OC(C)=O)c1OC(C)=O,4,5.6,20.2,9,1.15,-9.4%
O=C1NC(=O)C2(CC3CCCCC3CC2c2ccccc2)N1 (stereo unspecified),17.1,13.3,12.8,3.1,10.3,10.9%
O=C(OCc1ccccc1)N(CCCCN(CCCNC(=O)C(F)(F)F)C(=O)OCc1ccccc1)CCCNC(=O)C(F)(F)F,-14.8,-9.7,21.4,20.4,21.8,-33.8%
CC(C)CCCC(C)C1CCC2C3CC=C4C(C)(C)C(OC(=O)c5ccccc5)CCC4(C)C3CCC12C (stereo unspecified),13.9,-6.6,-4.35,-4.35,5.85,-1.3%
COC1=CC(=O)C(C)=CC1=O,-2.1,2.65,3.5,7.35,16.3,7.5%
COc1ccc(NC(=O)c2cc3ccccc3cc2OC(=O)NC(C)(C)C)cc1,-12.5,-13.3,-7.15,2.5,-0.15,-32.8%
CSc1ccc(C(=O)C[n+]2cc3ccccc3cc2C)cc1,-34.4,-2.5,-16.1,-26.6,2.75,0.7%
CC(C)(CCCCC(C)(C)C1NC(=O)N1)C1NC(=O)N1,-42.6,-7.4,-67.9,-46.5,-9.1,-43.1%
CCCCCCCCCCCCCCCC(=O)OCC1OC(OC2(COC(=O)CCCCCCCCCCCCCCC)OC(COC(=O)CCCCCCCCCCCCCCC)C(OC(=O)CCCCCCCCCCCCCCC)C2OC(=O)CCCCCCCCCCCCCCC)C(OC(=O)CCCCCCCCCCCCCCC)C(OC(=O)CCCCCCCCCCCCCCC)C1OC(=O)CCCCCCCCCCCCCCC (stereo unspecified),-6.25,-26,-34.1,-14.7,-13.9,-6%
CCN(CC)c1nc(C(N)=O)c([N+](=O)[O-])c(N(CC)CC)n1,-9.7,-3.4,14.1,-14.2,-17.9,-0.5%
O=C(/C=C(\O)c1ccc(Cl)cc1)C(=O)NN=C(c1ccccc1)c1ccccc1,39,33.7,3.1,7.2,14.5,8.6%
c1ccc(-c2cccc(-c3cccc(-c4ccccc4)c3)c2)cc1,18.1,0.6,7.5,-47.9,16.8,-6.65%

SMILES,growth inhibition [1] [%],growth inhibition [2] [%],growth inhibition [3] [%],growth inhibition [4] [%],growth inhibition [5] [%],growth inhibition [6]
C=CCOCCC(OCC=C)OCC=C,1.25,7.75,4.4,-23.9,-1.3,8.85%
NC(=O)CNC(=O)[C@@H]1CC(OCCC(=O)O)CN1C(=O)C1CCCN1C(=O)OCc1ccccc1 (stereo partly specified),0.05,-0.8,1.8,6.25,1.3,6.75%
Cc1ccc(NC(=O)Oc2ccc(Br)cc2)c([N+](=O)[O-])c1,20.4,16.9,16.3,16.3,11.3,13.8%
OC1CCCCC1[n+]1ccccc1 (stereo unspecified),-7.8,-0.6,-7.45,-24.1,-7.35,-0.55%
CCCCCOP(=O)(OCCCCC)C(c1ccccc1)c1ccccc1,1,-44.9,-4.15,-33.4,9.5,-11.9%
Cc1ccc(S(=O)(=O)N(CC(O)c2ccccc2)CC(O)c2ccccc2)cc1 (stereo unspecified),-3.95,-1.7,-18.2,3.5,3.95,-8%
COC(=O)C1(OC)C(=O)NC2=C1C(=O)c1ccccc1C2=O (stereo unspecified),-12.1,-13,-4.1,-18.8,9.3,4.8%
Clc1ccc(OCCSCCCCCCCCCCSCCOc2ccc(Cl)cc2)cc1,-2,-3.4,13.9,-24,-8.7,-21.1%
N#CC1CC2c3ccccc3C1([N+](=O)[O-])c1ccccc12 (stereo unspecified),54.5,26.9,12.8,43,45,70.7% (active)
CC1=NN2C(=O)CSC2=NC(C)(C)C1,-5.35,-12.8,7.45,25.9,-5.75,-9.95%
CC1(C)C2CCC13CS(=O)(=O)N1O[C@]13C(=O)O2 (stereo partly specified),19.3,2.7,6.55,15.1,-1.05,31.9%
Nc1nc(SC2CCCCC2)nc2c1ncn2C1OC(CO)C(O)C1O (stereo unspecified),-49.5,-33,-8.15,0.7,-4.75,-13.7%
COC1/C=C\OC2(C)Oc3c(C)c(O)c4c(O)c(c5[nH]cnc5c4c3C2=O)NC(=O)/C(C)=C\C=C\C(C)C(O)C(C)C(O)C(C)C(OC(C)=O)C1C (stereo unspecified),12.1,3.8,24,28.2,17.1,21.4%
CC1=C(C(=O)O)CCc2ccccc21,40.7,-11.5,19.9,13.7,15,36.8%
Cc1cc(S(=O)(=O)Nc2nc(N)nc(N(C)C)n2)c(S)cc1Cl,1.4,-17.2,-3.5,1.9,-46,15.1%
CSC1=Nc2cccnc2Nc2cscc21,-9.25,-6,22.1,9.65,-3.8,25.1%
CC1=CC(O)CC(C)(C)C1/C=C/C(C)=C/C=C/C(C)=C/C=C/C=C(C)/C=C/C=C(C)/C=C/C1=C(C)CC(O)CC1(C)C (stereo unspecified),14.4,-15.4,22.6,16.4,-30.9,-37.1%
C/C=C\CCCCC,13.8,9.4,15.4,24.1,34.6,10.9%
CCc1ccc(NC(=O)Nc2cccc(Cl)c2)cc1,-5.8,14.4,-5.35,-19.6,-0.55,4.9%
FC(F)(F)c1nnc(-c2ccccc2)nn1,-8.8,-16.1,-11.4,-36.6,-14.8,-8.5%
